This assay concerns the target B52 (SRp55) full length (Drosophila melanogaster, UniProt P26686 P26686:1-350). Briefly: EMSA; almost a factor of three. To be noted: tags: baculovirus/Sf9 expressed, SR protein purification; label: 32P-UTP; ssRNA. The procedure: All binding assays were performed in 20 μl volume in 1× binding buffer described above. A typical binding assay using labeled RNA contains about 20 finole of ³²P-labeled RNA probe and differing amounts (1-10 pmole) of B52 protein. A typical binding assay using the truncated versions of B52 contains 1 μl of the ³⁵S-labeled translation reaction mixture with 2 pmoles of unlabeled RNA transcript (the final concentration of RNAs in this reaction was 100 nM and concentration of the labeled B52 proteins was much lower). The reactions were allowed to equilibrate for 15-20 minutes at ambient temperature before being subjected to filter binding, gel shift, or UV crosslinking.
To determine the sequence/structure requirements for binding by B52, deletion and substitution mutations, and antisense constructs of BBS were designed in light of the shared sequence motif and predicted secondary structures (FIG. 4). These short RNA transcripts were produced by in vitro transcription of synthetic templates, and their affinity to B52 was assayed by band shift.
(In EMSA bound probe runs differently from free probe, usually more slowly.)
Sequence of B52 (SRp55) full length (P26686 other isoform, or with tags, fused parts or gaps): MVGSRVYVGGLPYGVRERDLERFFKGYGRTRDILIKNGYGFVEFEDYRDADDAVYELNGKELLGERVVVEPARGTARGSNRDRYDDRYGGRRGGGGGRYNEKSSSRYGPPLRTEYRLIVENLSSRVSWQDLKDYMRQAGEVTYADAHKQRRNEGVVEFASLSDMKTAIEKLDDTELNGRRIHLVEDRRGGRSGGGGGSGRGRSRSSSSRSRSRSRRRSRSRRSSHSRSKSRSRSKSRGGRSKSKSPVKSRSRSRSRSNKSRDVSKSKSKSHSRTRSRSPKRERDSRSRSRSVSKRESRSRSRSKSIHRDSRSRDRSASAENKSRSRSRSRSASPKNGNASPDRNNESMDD
Regarding GGACGAUCAACCAGGCGACAGU, the binding signal was ~3 fold lower affinity than BBS-II.
